# In the library only some 4.7% were active in any assay of this set; here they are far more common.
# ALR inh = human ALR oxidase inhibition via reduced H2O2; hit rate 3.8% among 290,000; AID 485317; purified ALR, DTT oxidation, H2O2 HRP-luminol luminescence; inhibition, % (concentration not given with the values);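 active = mean replicate inhibition above about 79%, with every replicate also reaching it, limit read from the data; inconclusive = only one of the two criteria met; inactive = mean below limit and not every replicate reaching it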
# MLLE-PAM2 inh = blocks PAM2 peptide binding to the PABP1 MLLE domain; P11940; GST-MLLE / FITC-PAM2 fluorescence polarization; inhibition, % at 20 µM; hit rate 0.36% among 360,000; in the data active = inhibition above about 35%, passing the limit was not always enough
# Target sequence (P11940 whole entry, looked up, the tested form may be a part): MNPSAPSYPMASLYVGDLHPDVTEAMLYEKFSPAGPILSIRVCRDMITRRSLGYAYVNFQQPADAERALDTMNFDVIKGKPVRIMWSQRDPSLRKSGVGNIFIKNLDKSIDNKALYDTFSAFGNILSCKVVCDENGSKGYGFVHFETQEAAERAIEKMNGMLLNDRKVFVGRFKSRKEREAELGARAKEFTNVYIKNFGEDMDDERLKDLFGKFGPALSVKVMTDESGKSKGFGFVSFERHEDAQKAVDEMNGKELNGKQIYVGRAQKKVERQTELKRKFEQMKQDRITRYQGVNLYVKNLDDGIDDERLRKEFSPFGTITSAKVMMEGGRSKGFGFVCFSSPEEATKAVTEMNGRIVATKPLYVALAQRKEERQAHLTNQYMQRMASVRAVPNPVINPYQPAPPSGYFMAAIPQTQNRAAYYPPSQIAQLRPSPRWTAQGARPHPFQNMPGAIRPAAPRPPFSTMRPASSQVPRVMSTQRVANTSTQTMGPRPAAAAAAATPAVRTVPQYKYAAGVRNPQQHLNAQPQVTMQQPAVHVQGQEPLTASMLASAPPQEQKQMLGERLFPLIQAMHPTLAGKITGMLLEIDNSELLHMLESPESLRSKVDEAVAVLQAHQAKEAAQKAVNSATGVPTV
# PABP FP inh = PABP-poly(A) binding inhibition. PABP-poly(A) RNA binding, fluorescence polarization. hit rate 1% among 290,000. inhibition, % at 35 µM;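 note: calls also rest on retests at 20 µM and on dose response follow-up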
# eIF4H inh = inhibitors of RNA binding by human eIF4H. Q15056. eIF4H fluorescence polarization binding assay. inhibition, % at 35 µM. hit rate 0.94% among 290,000. AID 2012;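 note: calls also rest on retests at 20 µM and on dose response follow-up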
# Efflux pump mplx = inhibitors of Candida antifungal efflux pumps expressed in yeast. S. cerevisiae Candida pump triplex, Nile Red efflux. inhibition, % at 10 µM. hit rate 0.44% among 330,000. AID 485275;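 active = plate passing quality check with inhibition over a set limit, or well fluorescence over plate mean plus 4 SD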;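 note: Nile Red retained in pooled yeast measured as flow cytometry median fluorescence; higher means more Nile Red kept so more efflux inhibition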
# SUMO HTRF inh = blocks human SUMOylation mediated by UBC9; P63279; HTRF SUMOylation assay, SAE1/SAE2 + UBC9, in vitro; inhibition, % at 35 µM; hit rate 0.36% among 290,000; in the data active = inhibition above about 50%, passing the limit was not always enough; inconclusive = no clear call, values can overlap the other calls
# Yeast cmpd fluor = compound fluorescence in yeast efflux pump counter-screen; fluorescence ratio to DMSO, % at 10 µM; S. cerevisiae AD/pABC3, flow cytometry; hit rate 4% among 1,700; shares compounds with Efflux pump mplx;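 active = fluorescence ratio to DMSO above its plate's cutoff, the plate mean ratio plus 5 SD, cut at about 210% in these data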;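 note: unstained yeast with no Nile Red so the signal is compound autofluorescence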
# Mdr1 pump inh = inhibitors of Candida albicans Mdr1 efflux pump. inhibition, % at 10 µM. shares compounds with Efflux pump mplx. S. cerevisiae AD/CaMDR1, Nile Red efflux, flow cytometry. hit rate 1% among 1,700; in the data active = inhibition above about 26%;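 note: higher means more Nile Red retained so more efflux inhibition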
# Cdr2 pump inh = Candida Cdr2 efflux pump inhibition; AID 588520; Nile Red retention ratio vs DMSO, % at 10 µM; shares compounds with Efflux pump mplx; hit rate 4% among 1,700; S. cerevisiae AD/CaCDR2, Nile Red retention, flow cytometry; in the data active = Nile Red retention ratio vs DMSO above about 190%;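 note: higher ratio means more blocking of Cdr2 efflux of the dye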
# CaCdr1 efflux inh = inhibitors of Candida albicans Cdr1 efflux pump; shares compounds with Efflux pump mplx; S. cerevisiae AD/CaCDR1, Nile Red efflux, flow cytometry; inhibition, % at 10 µM; hit rate 1% among 1,700;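 active = inhibition above the screen-wide mean plus twice its standard deviation, cut at about 32% in these data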
# A number is an active result; n = inactive; u = inconclusive; x = no result given. Unless noted, the rule behind the calls is not given here.
SMILES,ALR inh,MLLE-PAM2 inh,PABP FP inh,eIF4H inh,Efflux pump mplx,SUMO HTRF inh,Yeast cmpd fluor,Mdr1 pump inh,Cdr2 pump inh,CaCdr1 efflux inh
CCN1CCN(c2ccc(NC(=O)CC3OC(=O)c4ccccc43)cc2C)CC1 (stereo not given),x,n,x,x,x,x,x,x,x,x
CC(=O)n1cc(N(C(=O)CCl)c2ccc([N+](=O)[O-])cc2)c2ccccc21,n,n,n,n,n,n,x,x,x,x
Cc1ccc(S(=O)(=O)NCC(=O)OC(C)C(=O)NC(=O)NC2CCCCC2)cc1C (stereo not given),x,n,x,x,n,x,x,x,x,x
CCOC(=O)Cc1cc(-c2ccc(OC)cc2)nc2ccc3ccccc3c12,n,n,n,n,10.2,n,n,n,n,n
COc1cccc(C(=O)N/N=c2\oc3c(OC)cccc3cc2C(=O)NCc2ccccc2)c1,n,n,n,n,n,n,x,x,x,x
CC(NC(=O)C1CCCN(S(=O)(=O)c2cnc[nH]2)C1)c1ccccc1 (stereo not given),n,n,n,n,n,n,x,x,x,x
COc1ccccc1NC(=O)CNc1ccc(F)c(Cl)c1,n,n,n,n,14,n,n,n,n,n
COC(=O)C1=C(C)NC(C)=C(C(=O)OC)C1C(=O)OCC(=O)N1CCCCC1C (stereo not given),x,n,x,x,x,x,x,x,x,x
Cc1[nH]c(=O)sc1C(=O)NCc1ccc([N+](=O)[O-])cc1,x,n,x,x,x,x,x,x,x,x
CC1CCC2(CC1)NC(=O)N(CC(=O)N1CCN(c3ccccc3)CC1)C2=O (stereo not given),n,n,x,x,n,x,x,x,x,x
CCCCCC(=O)N/N=C(\C)c1ccc(Cl)cc1,n,n,n,n,9.8,n,n,n,n,n
CCOc1ccc(C(=O)NCc2ccco2)cc1,n,n,n,n,1.2,n,n,n,n,n
Cc1cccnc1NC(=O)CCCNC(=O)c1ccc(Cl)cc1,n,n,x,x,n,x,x,x,x,x
CC(C)(C)[C@H]1C=C(C(=O)Nc2ccccc2)O[C@@H](OCCCCO)C1,n,n,x,x,n,x,x,x,x,x
Cc1ccc(-c2csc(=S)n2CC(=O)OCC(=O)NC(C)C(C)C)cc1 (stereo not given),n,n,n,n,0.7,n,n,n,n,n
COc1ccccc1N1CCN(C(=O)C2CCCN(S(=O)(=O)c3ccc4c(c3)oc(=O)n4C)C2)CC1 (stereo not given),n,n,n,n,n,n,x,x,x,x
CN1CCN(c2ccc(C(=O)c3ccc(Br)cc3)cc2[N+](=O)[O-])CC1,x,n,n,n,33.2,n,n,n,n,n
CC(C)C[C@H](NC(=O)c1nc[nH]c1C(=O)N(C)Cc1ccccc1)C(=O)OC(C)(C)C,n,n,n,n,0.9,n,n,n,n,n
CCOc1ccc(CNC(=O)Cn2nc(C)c3c(C)n(-c4ccc(C)cc4)nc3c2=O)cc1,n,n,n,n,n,n,n,n,n,n
CC(C)(C)NC(=O)C(c1ccc(F)cc1)N(C(=O)CCC(=O)Nc1ccccn1)C1CCCC1 (stereo not given),n,n,n,n,2.4,n,n,n,n,n
O=S(=O)(NCC(c1ccc2c(c1)OCO2)N1CCOCC1)c1ccc(Cl)cc1 (stereo not given),n,n,x,x,n,x,x,x,x,x
Cc1ccccc1OCC(=O)NCCc1nc2ccccc2[nH]1,99,n,n,n,15,n,n,n,n,n
O=C(Nc1nccs1)c1cc(-c2ccccc2)nc2ccccc12,n,n,n,n,10.8,n,n,n,n,n
Cc1ccc(C(=O)C2=C(O)C(=O)N(Cc3cccnc3)C2c2ccc(Br)cc2)o1 (stereo not given),n,n,n,n,n,n,x,x,x,x
Cn1cc(Br)c(C(=O)Nc2sc3c(c2C(N)=O)CCC3)n1,n,n,n,n,n,n,n,n,n,n
SMILES,ALR inh,MLLE-PAM2 inh,PABP FP inh,eIF4H inh,Efflux pump mplx,SUMO HTRF inh,Yeast cmpd fluor,Mdr1 pump inh,Cdr2 pump inh,CaCdr1 efflux inh
Cc1ccc2c(c1)N(CC(=O)N1CCCCC1C)C(=O)CO2 (stereo not given),n,n,n,n,n,n,x,x,x,x
COc1ccc(N2CCN(Cc3nc4c(c(=O)[nH]c(=O)n4C)n3CCCc3ccccc3)CC2)cc1,n,n,n,n,14,n,n,n,n,n
c1cc2c(cc1C1CCCCC1)c1c3n2CCCNC3CCC1 (stereo not given),n,n,n,n,95,n,n,n,n,n
COc1ccc(-c2cc(C(=O)Nc3ccc(C)c(N)c3)c3ccccc3n2)cc1,n,n,n,n,0.5,n,n,n,n,n
COc1ccc(Nc2nnc(Cc3ccccc3)c(=O)[nH]2)c(OC)c1,n,n,n,n,0.5,n,n,n,n,n
COc1ccc(OC)c2c1C(=O)C(Cl)=C(Cl)C2=O,n,58,n,n,1.5,n,n,n,246,n
CCN(CC)c1ccc2cc(-c3nc(-c4ccc(OC)cc4)cs3)c(=O)oc2c1,n,x,n,u,6.0,n,640,n,732,n
CCC1(O)CC2CN(CCc3c([nH]c4ccccc34)C(C(=O)OC)(c3cc4c(cc3OC)N(C=O)C3C(O)(C(=O)OC)C(OC(C)=O)C5(CC)C=CCN6CCC43C65)C2)C1 (stereo not given),x,n,x,x,x,x,x,x,x,x
COc1ccccc1-c1sc2ccccc2c1-c1ccc(OCCN2CCOCC2)cc1,x,n,x,x,n,x,n,n,n,n
Cn1c(-c2ccccc2)cc(=O)n1-c1ccccc1,x,n,x,x,x,x,x,x,x,x
COc1cccc(-c2nc(CS(=O)(=O)CC(=O)NC3CC3)c(C)o2)c1,n,n,n,n,n,n,x,x,x,x
Cc1cccc(N2CCN(C(=O)c3ccc(NS(=O)(=O)c4c(C)noc4C)cc3)CC2)c1C,n,n,n,n,0.5,n,n,n,n,n
CCOc1ccc(/C=N/NC(=O)c2ccccc2O)cc1CN1CC2CC(C1)c1cccc(=O)n1C2 (stereo not given),n,n,x,x,0.8,x,n,n,n,n
CC1(C)OC(=O)C(=Cc2ccc[nH]2)C(=O)O1,n,n,n,n,n,n,x,x,x,x
O=C(NC1CCCc2ccccc21)c1cccc(S(=O)(=O)N2CCN(c3ccccc3)CC2)c1 (stereo not given),n,n,n,n,1.9,n,n,n,n,n
CC(C)c1ccc(C(=O)NC(=S)Nc2ccc3[nH]c(=O)[nH]c3c2)cc1,n,n,n,n,n,n,n,n,n,n
Cc1ccc(-c2c[n+](Cc3ccc(Cl)c(Cl)c3)c3n2CCC3)cc1,n,n,n,n,18,n,n,n,n,n
COc1nc(N/N=C/c2ccc(-c3ccccc3[N+](=O)[O-])o2)nc(N2CCOCC2)n1,n,n,n,n,16,n,n,n,n,n
Cc1ccccc1CSc1nnc(-c2ccncc2)n1C,n,n,n,n,n,n,x,x,x,x
COc1cc(C(=O)N2CCN(c3ccccc3Cl)CC2)ccc1OCC(=O)N1CCOCC1,x,n,x,x,n,x,x,x,x,x
CCO[C@@H]1OC(C(=O)Nc2ccccc2)=C[C@H](c2ccc(Br)cc2)[C@H]1CCCO,n,n,n,n,0.8,n,n,n,n,n
CSCc1ccc(C(=O)NCC(c2cccs2)N2CCOCC2)cc1 (stereo not given),n,n,x,x,n,x,x,x,x,x

# Screening data: PubChem BioAssay, several laboratories
